# According to PubChem BioAssay AID1035470 (Broad Institute, 2014):
# In all, about 1,800 compounds went through this assay and fewer than 10 were called active. Not shown: some 16% with an inconclusive outcome.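 Rule for the calls: active = compound lowering the normal-ribosome reporter at least twice as much as the humanized-ribosome reporter, growth loss under a set limit; inconclusive = no clear call, values can overlap the other calls; inactive = the rest.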 Not all results are given here. Entries with a potency or affinity are not part of this list.
# Test: E. coli strain growth, wild-type against G2058 humanized RFP mutant – G2058 mutant RFP vs wild-type GFP, cherry-pick, two tests, dose response (AID 1035470)
# Settings: E. coli WT-GFP vs G2058-humanized RFP, fluorescence, 24 h; series mostly up to 50 µM
row,SMILES,outcome
1,Cn1c(SCC(=O)Nc2ccccc2-c2ccccc2)nnc1-c1ccco1,inactive
2,O=C(CCCOc1ccccc1)NCCc1nc2ccccc2[nH]1,inactive
3,O=C(Cc1cccc(NC(=O)C2CCN(C(=O)C3CCCCC3)CC2)c1)Nc1cccc(C(=O)N2CCCC2)c1,inactive
4,COc1ccc(-c2noc(=O)n2Cc2ccccc2Cl)cc1,inactive
5,CN1CCSc2ccc(C(=O)Nc3cccc(F)c3)cc21,inactive
6,CC(C)c1ccc(-c2nc3ccccc3s2)cc1,inactive
7,Cc1ccc(-n2cc(CNCCN3CCOC3=O)c(-c3ccc(F)cc3)n2)cc1,inactive
8,Cc1ccc(NC(=O)c2ccc3ncsc3c2)cc1S(=O)(=O)N(C)C,inactive
9,CN(Cc1ccc([N+](=O)[O-])cc1)c1ccccc1,inactive
10,COc1ccc(CN2CCNC(=O)C2CC(=O)NCCCC2CCCC2)c(C)c1C (stereo unspecified),inactive
11,O=C1CCCCC1Nc1ccc(Br)cc1 (stereo unspecified),inactive
12,C[C@@H]1CCCCO[C@@H](CN(C)C)[C@@H](C)CN([C@H](C)CO)C(=O)c2cc(NC(=O)Nc3cccc4ccccc34)ccc2O1,inactive
13,COc1ccc(NC(=O)CSc2n[nH]c(-c3ccncc3)n2)c([N+](=O)[O-])c1,inactive
14,Brc1ccc(Nc2ncnc3[nH]ncc23)cc1,inactive
15,Cc1cccc(-c2ccc([C@@H]3[C@@H](CO)N4CCCCN(S(=O)(=O)c5ccccc5C)C[C@H]34)cc2)c1,inactive
16,C[C@@H]1CN([C@@H](C)CO)S(=O)(=O)c2ccc(Br)cc2O[C@H]1CN(C)C(=O)c1ccccc1,inactive

row,SMILES,outcome
1,Cc1cc(C)c(OCCN(C)Cc2ccccc2)c(Br)c1,inactive
2,C[C@@H](Nc1nc(-c2ccccc2)nc2c1oc1ccccc12)C(=O)O,inactive
3,CCOC(=O)c1ccc(NC(=O)c2ccc(OC(C)C)c(OC)c2)cc1,inactive
4,O=C(C[n+]1ccc(Cc2ccccc2)cc1)Nc1ccc([N+](=O)[O-])cc1Cl,inactive
5,O=C(OCC1COc2ccccc2O1)c1ccccc1F (stereo unspecified),inactive
6,O=C(Nc1ccc(-c2nnc3n2CCCCC3)cc1)c1cc2ccccc2o1,inactive
7,COc1ccc(NC(=O)c2cccc(Oc3ccc([N+](=O)[O-])cc3Cl)c2)cc1,inactive
8,COc1cccc(NC(=O)c2ccc(-c3ccc([N+](=O)[O-])cc3)o2)c1,inactive
9,O=C1CSC(c2cccnc2)N1Cc1ccc(Cl)c(Cl)c1 (stereo unspecified),inactive
10,COc1ccccc1NC(=O)N1CCCCN2[C@@H](CO)[C@H](c3ccc(C#Cc4ccccc4)cc3)[C@@H]2C1,inactive
11,C#CC(C)(C)NC(=O)c1ccc(-c2ccccc2F)cc1,inactive
12,CS(=O)(=O)Nc1ccccc1C(=O)NCCSc1ccccc1,inactive
13,COc1ccc(-c2cc(C(=O)O)nc3ccc4ccccc4c23)cc1OC,inactive
14,Oc1ccc(-c2csc(Nc3ncccn3)n2)cc1,inactive
15,CN(C)S(=O)(=O)c1ccc2oc(SCC(=O)NCC(F)(F)F)nc2c1,inactive
